Screening data from PubChem BioAssay.
An excerpt weighted towards active compounds, which were near 2.1% of everything screened.
NSD2 inh – NSD2 histone methyltransferase inhibitors, primary screen, biochemical, AlphaScreen, single concentration, set 2; Histone-lysine N-methyltransferase NSD2 (Homo sapiens), O96028; AID 743445, 2014; NSD2 peptide methylation, 120 min; 0.54% of 310,000 active; inhibition, % at 12.5 µM; in the data active = inhibition above about 50%
SIRT5 inh – SIRT5 desuccinylase inhibitors, primary screen, biochemical, fluorescence imaging, single point, set 5. NAD-dependent protein deacylase sirtuin-5, mitochondrial (Homo sapiens), Q9NXA8. Purified SirT5, succinyl-peptide AMC, trypsin-coupled fluorescence. inhibition, % at 15 µM. 1.1% of 330,000 active; in the data active = inhibition above about 15%
Target sequence (Q9NXA8 whole entry, looked up): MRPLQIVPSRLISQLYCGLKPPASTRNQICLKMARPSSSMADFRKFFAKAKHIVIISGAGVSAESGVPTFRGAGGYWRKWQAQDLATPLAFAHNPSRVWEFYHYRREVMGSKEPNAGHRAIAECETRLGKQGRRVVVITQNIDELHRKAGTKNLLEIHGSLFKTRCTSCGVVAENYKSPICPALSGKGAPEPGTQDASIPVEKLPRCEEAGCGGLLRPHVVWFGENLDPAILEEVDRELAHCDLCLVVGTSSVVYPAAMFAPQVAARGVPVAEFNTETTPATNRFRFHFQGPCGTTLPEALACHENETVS
PfHsp90 yeast 2 – growth inhibition of PfHsp90-expressing yeast, primary screen, antimalarial PfHsp90 inhibitor project, S. cerevisiae, BacTiter-Glo luminescence, single point, set 2; inhibition, % at 9.4 µM; BacTiter-Glo ATP, 48 h; yeast lacking PDR1 and PDR3 efflux regulators; AID 504621, 2011; 0.32% of 310,000 active;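 active = every replicate shows inhibition above about 80%, whatever the replicate mean, limit read from the data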;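 note: 0% = DMSO neutral controls and 100% = 20 µM radicicol positive controls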
Casp6 inh – human caspase-6 inhibitors, primary screen, biochemical, VEID-R110 fluorescence, single point, set 2. P55212. purified caspase-6, Z-VEID-R110 cleavage fluorescence. inhibition, % at 12.5 µM. 0.53% of 350,000 active;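 active = mean inhibition across replicates at least about 35%, with every replicate also reaching that limit, limit read from the data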;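 note: 0% = median of neutral control wells and 100% = no fluorescence left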
Target sequence (P55212 24-179 limits assumed): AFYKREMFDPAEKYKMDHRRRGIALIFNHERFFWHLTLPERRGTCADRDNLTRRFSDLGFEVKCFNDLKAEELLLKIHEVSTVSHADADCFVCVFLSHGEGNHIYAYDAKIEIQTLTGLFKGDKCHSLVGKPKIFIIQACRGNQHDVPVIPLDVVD
Target sequence (P55212 194-293 limits assumed): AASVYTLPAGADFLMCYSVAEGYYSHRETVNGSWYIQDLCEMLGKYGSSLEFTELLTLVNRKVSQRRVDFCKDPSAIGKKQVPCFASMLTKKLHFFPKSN
ARNT TACC3 PPI – disruptors of ARNT/TACC3 protein interaction, primary screen, biochemical, AlphaScreen, single concentration; Transforming acidic coiled-coil-containing protein 3 (Homo sapiens), Q9Y6A5; AlphaScreen His-ARNT PAS-B/GST-TACC3 binding, luminescence; TACC3 fragment carries E629A point mutation; inhibition, % at 9.99 µM; 0.66% of 390,000 active; AID 623870, 2012;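 active = mean inhibition of replicates at least 50% and at least half of replicates each reaching 50%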;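 note: 0% = complete ARNT plus TACC3 wells and 100% = ARNT alone without TACC3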
An asterisk follows results filed as active; . = no result given; + = active, no number; ! = not confirmed by another sample.

SMILES | NSD2 inh | SIRT5 inh | PfHsp90 yeast 2 | Casp6 inh | ARNT TACC3 PPI
O=C1C(=O)c2ccccc2C(O)=C1CCCCl | 106* | . | -26 | . | 37*
CCNc1nc(-c2cc(C)n(Cc3ccco3)c2C)cs1 | 4 | -4 | -22 | 51* | -8
O=C1CNC[C@H]2[C@@H](c3ccc(C4=CCCC4)cc3)[C@H](CO)N12 | . | 21* | . | -1 | .
COc1ccc(S(=O)(=O)N2CCN(CC(=O)c3ccc(O)c(O)c3)CC2)cc1 | + | 4 | 19 | . | 7
COc1ccc(-c2ccc3n(c2=O)C[C@@H]2N[C@H]3[C@H](C(=O)N3CCCCC3)[C@H]2CO)cc1 | . | -71 | . | -2 | .
C[C@H]1CN([C@@H](C)CO)S(=O)(=O)c2ccc(-c3ccc(F)cc3)cc2O[C@H]1CN(C)C(=O)C1CCCCC1 | . | 9 | . | 1 | 1
O=C(/C=C/c1ccco1)NC(=S)Nc1ccccc1N1CCOCC1 | 2 | . | . | . | 13
O=C1C=C(Nc2ccccc2)c2ccccc2C1=O | 5 | 0 | -8 | 97* | .
COc1cc(C(=O)NCC(=O)OCC(=O)Nc2nnc(-c3ccccc3)o2)cc(OC)c1OC | 0 | -1 | 9 | -1 | .
O=C(O)c1ccc2c(c1)ncn2C1CCCC1 | 0 | 21* | -31 | 2 | -6
Cc1ccc2c(cnn2C(=O)CCCC(=O)NCc2ccc(Cl)cc2)c1 | . | -7 | -6 | 1 | -1
Cc1noc(C)c1S(=O)(=O)Nc1ccc2c(c1)CC(=O)N([C@@H](C)CO)C[C@H](C)[C@H](CN(C)C(=O)Nc1ccc(F)cc1)O2 | . | -4 | . | -1 | -4
CC(C)CC#Cc1ccc2c(c1)O[C@H](CN(C)C(=O)c1ccccn1)[C@H](C)CN([C@@H](C)CO)S2(=O)=O | . | 0 | . | -1 | 0
NS(=O)(=O)c1ccc(CCNC(=O)c2ccc(C#CC3(O)CCCCC3)cc2)cc1 | 2 | 112* | -26 | 6 | -17
O=C(CNC(=O)c1ccccc1)N/N=C/c1cc(Br)ccc1O | -4 | 2 | -12 | -7 | -2
O=C(Cc1ccccc1)NN1C(=O)/C(=C/c2ccccc2C(=O)O)SC1=S | 0 | 5 | 16 | 62* | 3
O=C(N/N=C/c1ccccn1)c1ccco1 | -3 | . | -7 | . | 45*
CCCNC(=O)[C@H]1[C@H](CO)[C@H]2Cn3c(ccc(-c4ccccc4)c3=O)[C@H]2N1CC1CC1 | . | -3 | . | 7 | -4
O=C1/C(=C/c2cccs2)SC(=S)N1NS(=O)(=O)c1ccccc1 | 6 | 6 | -69 | 13 | -4
COc1ccccc1Nc1nc(-c2c(C)nc3ncccn23)cs1 | 7 | -1 | 2 | -2 | 45*
O=C(O)c1ccc(N/N=C/C=C/c2ccc([N+](=O)[O-])o2)cc1 | . | 15* | 20 | 75* | .
Clc1ccc(CNC2CCN(Cc3ccccc3)CC2)cc1 | 3 | -1 | 11 | -6 | 0
CCCCCCCCCCOC(=O)Cn1c(COc2ccc(OC)cc2)[n+](C)c2ccccc21 | 6 | . | 108*! | . | 15
C[C@@H]1CCCCO[C@H](CN(C)Cc2ccc3c(c2)OCO3)[C@H](C)CN([C@H](C)CO)C(=O)c2cc(NC(=O)Nc3ccc(F)cc3)ccc2O1 | . | 5 | . | -2 | 20
O=C(CN1C(=O)NC2(CCCCC2)C1=O)Nc1cccc(S(=O)(=O)N2CCOCC2)c1 | -2 | -1 | -17 | 1 | -3
SMILES | NSD2 inh | SIRT5 inh | PfHsp90 yeast 2 | Casp6 inh | ARNT TACC3 PPI
O=C(C[C@@H]1C=C[C@H](NC(=O)c2ccc(F)cc2)[C@@H](CO)O1)NCCc1ccncc1 | . | 5 | . | 0 | 5
C[C@H]1CN([C@@H](C)CO)C(=O)Cc2cc(NC(=O)CCCCCC(=O)Nc3ccccc3N)ccc2O[C@H]1CN(C)CC1CCCCC1 | . | . | . | -3 | 25
O=C(NCCc1ccccc1)[C@H]1N[C@H]2c3ccc(-c4ccc(F)cc4)c(=O)n3C[C@H]2[C@@H]1CO | . | -5 | . | 1 | -6
C[C@@H]1CCCCO[C@@H](CN(C)C(=O)Nc2ccccc2)[C@@H](C)CN([C@@H](C)CO)C(=O)c2cc(NS(=O)(=O)c3ccc(Cl)cc3)ccc2O1 | . | 7 | . | 6 | 2
CS(=O)(=O)N1CC2(C1)[C@H](c1ccccc1)[C@H](CO)N2C(=O)c1ccccc1 | . | 3 | . | 1 | .
O=C(CCS(=O)(=O)c1ccc(Br)cc1)NC1CCCCCC1 | 12 | 5 | 2 | 61* | -2
COc1cccc(S(=O)(=O)N[C@H]2C=C[C@@H](CC(=O)NCc3ccccc3)O[C@H]2CO)c1 | . | -5 | . | 1 | 6
CN(C)C(=O)C[C@@H]1CC[C@@H](NC(=O)c2ccc(F)cc2)[C@H](CO)O1 | . | -3 | . | 2 | 0
O=c1ccc(N=Nc2ccccc2)ccc1O | 5 | 4 | 125* | . | .
C[C@H](CO)N1C[C@H](C)[C@H](CN(C)CC2CCCCC2)OCCCC[C@H](C)Oc2ccc(NC(=O)Nc3ccccc3)cc2C1=O | . | 5 | . | 0 | 8
O=c1[nH]c(=O)n(C2OC(CO)C(O)C2O)cc1F (centres undefined) | -1 | . | -15 | . | -6
COc1ccc(NC(=O)Nc2ccc3c(c2)C(=O)N([C@H](C)CO)C[C@@H](C)[C@H](CN(C)S(=O)(=O)c2ccc(F)cc2)OCCCC[C@@H](C)O3)cc1 | . | 6 | . | 0 | 17
O=C(NCC(F)(F)F)[C@@H]1[C@@H](CO)[C@@H]2Cn3c(cccc3=O)[C@@H]2N1Cc1cccc(F)c1 | . | 16* | . | -1 | .
CCCNC(=O)[C@H]1[C@H](CO)[C@H]2Cn3c(ccc(-c4ccc(F)cc4)c3=O)[C@H]2N1CC1CC1 | . | 16* | . | -1 | -2
O=C(O)c1ccc(-n2cccc2/C=C2/SC(=O)N(CC(=O)N3CCCC3)C2=O)cc1 | . | 19* | 15 | 66* | 1
O=C1/C(=C\c2ccc(-c3ccccc3Cl)o2)SC(=S)N1CC1CCCO1 (centres undefined) | -4 | . | -1 | . | .
Cc1ccc(Nc2c(-c3ccccn3)nc3ccc(C)cn23)cc1 | 0 | -2 | 26 | 3 | 28
Oc1[nH]c2ccccc2c1N=NC(=S)N1CCOCC1 | 7 | . | 0 | . | 66*
CC=Cc1ccc2n(c1=O)C[C@@H]1[C@@H](CO)[C@H](C(=O)N(C)C)N(CCC)[C@H]21 (mixture of isomers) | . | -3 | . | -2 | .
